In PubChem BioAssay AID1159580 (chemical genetic matrix, 2015):
Screen size: about 5,500 compounds; about 2,000 (36%) were called active. Inconclusive results (about 18%) are left out. Cut-off read from the data, not from the text of the source: active = normalized growth mostly below about 0.91 (no sharp cut-off); inconclusive = no clear call, values can overlap the other calls; inactive = mostly above about 0.92. The list shows a part of the results.

Assay: chemical genetic growth profiling, strain panel (AID 1159580);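 note: tested at 20 µM; growth read once vehicle control cultures reached saturation at 30 °C; 1 = growth at the plate median or of vehicle wells; lower values mean less growth of the strain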
Settings: growth OD

Measured: normalized growth

C=CC(C1=CC(=O)C(OC)=CC1=O)c1ccccc1 (configuration not stated)
inactive: S. cerevisiae deletion strains, locus YKL009W, strain mrt4, stronger effect = lower value 0.905 | S. cerevisiae deletion strains, locus YKL068W, stronger effect = lower value 0.977 | S. cerevisiae deletion strains, locus YKL085W, strain MDH1 (second series), stronger effect = lower value 0.954 | S. cerevisiae deletion strains, locus YKL085W, strain MDH1, stronger effect = lower value 0.954 | S. cerevisiae deletion strains, locus YKR026C, strain gcn3, stronger effect = lower value 0.987 | S. cerevisiae deletion strains, locus YKR091W, strain srl3, stronger effect = lower value 0.995 | S. cerevisiae deletion strains, locus YLL041C, strain sdh2, stronger effect = lower value 0.978 | S. cerevisiae deletion strains, locus YLR058C, strain SHM2, stronger effect = lower value 0.953 | S. cerevisiae deletion strains, locus YLR102C, strain apc9, stronger effect = lower value 0.949 | S. cerevisiae deletion strains, locus YLR268W, strain sec22, stronger effect = lower value 0.888 | S. cerevisiae deletion strains, locus YLR357W, strain rsc2, stronger effect = lower value 1.04 | S. cerevisiae deletion strains, locus YLR370C, strain arc18, stronger effect = lower value 0.949 | S. cerevisiae deletion strains, locus YLR371W, strain rom2, stronger effect = lower value 0.937 | S. cerevisiae deletion strains, locus YLR384C, strain iki3, stronger effect = lower value 0.978 | S. cerevisiae deletion strains, locus YML016C, strain PPZ1, stronger effect = lower value 0.959 | S. cerevisiae deletion strains, locus YML124C, strain tub3, stronger effect = lower value 0.963 | S. cerevisiae deletion strains, locus YMR058W, strain fet3, stronger effect = lower value 0.921 | S. cerevisiae deletion strains, locus YMR078C, strain ctf18, stronger effect = lower value 0.928 | S. cerevisiae deletion strains, locus YMR129W, stronger effect = lower value 0.988 | S. cerevisiae deletion strains, locus YMR231W, strain pep5, stronger effect = lower value 1.01 | S. cerevisiae deletion strains, locus YMR263W, strain SAP30, stronger effect = lower value 0.926 | S. cerevisiae deletion strains, locus YMR307W, strain GAS1, stronger effect = lower value 0.864 | S. cerevisiae deletion strains, locus YNL067W, strain RPL9B, stronger effect = lower value 0.873 | S. cerevisiae deletion strains, locus YNL128W, strain TEP1, stronger effect = lower value 0.906 | S. cerevisiae deletion strains, locus YNL153C, strain GIM3, stronger effect = lower value 0.972 | S. cerevisiae deletion strains, locus YNL183C, strain NPR1, stronger effect = lower value 0.871 | S. cerevisiae deletion strains, locus YNL250W, strain rad50, stronger effect = lower value 0.956 | S. cerevisiae deletion strains, locus YNL271C, strain bni1, stronger effect = lower value 0.958 | S. cerevisiae deletion strains, locus YNL298W, strain CLA4, stronger effect = lower value 0.919 | S. cerevisiae deletion strains, locus YNL322C, strain KRE1 (second series), stronger effect = lower value 0.969 | S. cerevisiae deletion strains, locus YNL322C, strain KRE1, stronger effect = lower value 0.928 | S. cerevisiae deletion strains, locus YNR049C, strain mso1, stronger effect = lower value 0.992 | S. cerevisiae deletion strains, locus YNR052C, strain pop2, stronger effect = lower value 0.954 | S. cerevisiae deletion strains, locus YOL006C, strain TOP1, stronger effect = lower value 0.69 | S. cerevisiae deletion strains, locus YOL012C, strain htz1 0.631 | S. cerevisiae deletion strains, locus YOR001W, strain rrp6, stronger effect = lower value 0.943 | S. cerevisiae deletion strains, locus YOR061W, strain CKA2, stronger effect = lower value 0.956 | S. cerevisiae deletion strains, locus YOR069W, strain VPS5, stronger effect = lower value 0.958 | S. cerevisiae deletion strains, locus YOR080W, strain dia2, stronger effect = lower value 0.996 | S. cerevisiae deletion strains, locus YOR083W, strain WHI5, stronger effect = lower value 0.905 | S. cerevisiae deletion strains, locus YOR136W, strain idh2, stronger effect = lower value 0.942 | S. cerevisiae deletion strains, locus YOR144C, strain elg1, stronger effect = lower value 0.973 | S. cerevisiae deletion strains, locus YOR265W, strain rbl2, stronger effect = lower value 0.93 | S. cerevisiae deletion strains, locus YOR290C, strain snf2, stronger effect = lower value 0.89 | S. cerevisiae deletion strains, locus YOR316C, strain cot1, stronger effect = lower value 0.96 | S. cerevisiae deletion strains, locus YPL055C, strain LGE1, stronger effect = lower value 0.816 | S. cerevisiae deletion strains, locus YPL106C, strain sse1, stronger effect = lower value 1.03 | S. cerevisiae deletion strains, locus YPL241C, strain CIN2, stronger effect = lower value 0.962 | S. cerevisiae deletion strains, locus YPR119W, strain clb2, stronger effect = lower value 0.966 | S. cerevisiae deletion strains, locus YPR141C, strain kar3, stronger effect = lower value 0.971 | S. cerevisiae deletion strains, locus YPR167C, strain met16, stronger effect = lower value 0.959
active: S. cerevisiae deletion strains, locus YJR075W, strain HOC1, stronger effect = lower value 0.88 | S. cerevisiae deletion strains, locus YKL160W, strain elf1, stronger effect = lower value 0.79 | S. cerevisiae deletion strains, locus YKL190W, strain CNB1, stronger effect = lower value 0.866 | S. cerevisiae deletion strains, locus YKR001C, strain vps1, stronger effect = lower value 0.774 | S. cerevisiae deletion strains, locus YLL001W, strain dnm1, stronger effect = lower value 0.885 | S. cerevisiae deletion strains, locus YLL026W, stronger effect = lower value 0.85 | S. cerevisiae deletion strains, locus YLR027C, strain aat2, stronger effect = lower value 0.808 | S. cerevisiae deletion strains, locus YLR039C, strain RIC1, stronger effect = lower value 0.519 | S. cerevisiae deletion strains, locus YLR113W, strain HOG1, stronger effect = lower value 0.663 | S. cerevisiae deletion strains, locus YLR221C, strain rsa3, stronger effect = lower value 0.734 | S. cerevisiae deletion strains, locus YLR258W, strain gsy2, stronger effect = lower value 0.875 | S. cerevisiae deletion strains, locus YLR262C, strain YPT6 (second series), stronger effect = lower value 0.518 | S. cerevisiae deletion strains, locus YLR262C, strain YPT6, stronger effect = lower value 0.405 | S. cerevisiae deletion strains, locus YLR320W, strain mms22, stronger effect = lower value 0.379 | S. cerevisiae deletion strains, locus YLR330W, strain CHS5, stronger effect = lower value 0.912 | S. cerevisiae deletion strains, locus YLR342W, strain FKS1 (second series), stronger effect = lower value 0.603 | S. cerevisiae deletion strains, locus YLR342W, strain FKS1, stronger effect = lower value 0.79 | S. cerevisiae deletion strains, locus YLR418C, strain cdc73, stronger effect = lower value 0.774 | S. cerevisiae deletion strains, locus YML032C, strain rad52, stronger effect = lower value 0.883 | S. cerevisiae deletion strains, locus YML120C, strain ndi1, stronger effect = lower value 0.864 | S. cerevisiae deletion strains, locus YMR125W, strain sto1, stronger effect = lower value 0.852 | S. cerevisiae deletion strains, locus YMR205C, strain PFK2, stronger effect = lower value 0.784 | S. cerevisiae deletion strains, locus YMR223W, strain ubp8, stronger effect = lower value 0.84 | S. cerevisiae deletion strains, locus YNL071W, strain lat1, stronger effect = lower value 0.213 | S. cerevisiae deletion strains, locus YNL209W, strain ssb2, stronger effect = lower value 0.908 | S. cerevisiae deletion strains, locus YNL233W, strain BNI4, stronger effect = lower value 0.808 | S. cerevisiae deletion strains, locus YNL248C, strain rpa49, stronger effect = lower value 0.842 | S. cerevisiae deletion strains, locus YNL307C, strain MCK1, stronger effect = lower value 0.302 | S. cerevisiae deletion strains, locus YOL147C, strain pex11, stronger effect = lower value 0.926 | S. cerevisiae deletion strains, locus YOR070C, strain gyp1, stronger effect = lower value 0.79 | S. cerevisiae deletion strains, locus YOR106W, strain vam3, stronger effect = lower value 0.739 | S. cerevisiae deletion strains, locus YOR184W, strain ser1, stronger effect = lower value 0.536 | S. cerevisiae deletion strains, locus YOR231W, strain MKK1, stronger effect = lower value 0.853 | S. cerevisiae deletion strains, locus YOR270C, strain vph1, stronger effect = lower value 0.761 | S. cerevisiae deletion strains, locus YPL051W, strain arl3, stronger effect = lower value 0.737 | S. cerevisiae deletion strains, locus YPL078C, strain atp4, stronger effect = lower value 0.868 | S. cerevisiae deletion strains, locus YPL240C, strain hsp82, stronger effect = lower value 0.904 | S. cerevisiae deletion strains, locus YPL256C, strain CLN2, stronger effect = lower value 0.75 | S. cerevisiae deletion strains, locus YPR163C, strain tif3, stronger effect = lower value 0.766 | S. cerevisiae deletion strains, strain wtn01, stronger effect = lower value 0.846 | S. cerevisiae strains, strain wild type, stronger effect = lower value 0.805
